Hsp70 activator: Hsp70 transcriptional activation, primary screen. HeLa Hsp70 promoter luciferase reporter, luminescence; scaled: vehicle 0, proteasome-inhibitor control 100%. activation, % at 10 µM. 0.04% of 200,000 active. AID 1203;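 active = activation above the mean across all tested compounds plus 3 SD, cutoff set per campaign, cut at about 5.5% in these data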;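 also: 100% = MG132 at 30 µM as the positive control and 0% = DMSO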
HSP90 refold inh: inhibitors of HSP90 luciferase refolding in rabbit reticulocyte lysate; luciferase refolding luminescence, 3 h; inhibition, % at 5.6 µM; 0.91% of 290,000 active; AID 1789;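 active = inhibition above the screen-wide mean plus 3 SD, computed separately per campaign, cut at about 16% in these data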;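 also: 0% = DMSO wells and 100% = 60 µM geldanamycin wells; inhibitors lower the luminescence because luciferase stays unfolded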
HSF1 inhib: HSF1 inhibition. NIH3T3-HGL HSE-luciferase, MG132-induced, luminescence 8 h; hits give low values. activity change, negative = inhibition, % at 7.5 µM (by protocol). 0.77% of 300,000 active. AID 2098;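 active = more than half of replicate wells show activity change below -50%, luminescence cut by over half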;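 also: luciferase reports HSF-1 transcriptional activity via heat shock element; 0% = median of DMSO wells and -100% = zero luminescence signal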
pCIP destab: lowers stability of the mouse p/CIP coactivator protein | F442A p/CIP-EGFP cells, EGFP fluorescence, 16 h | 0.01% of 290,000 active | Q05BA5 | decrease of EGFP signal, % at 10 µM | AID 1984;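 active = EGFP signal decrease of at least 30% at 10 µM or well 3 SD below plate mean, unless failing retest; inactive = the rest, including hits failing retest or dose response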
HSF-1 act: increases HSF-1 driven luciferase reporter signal; NIH3T3-HGL HSF-1 luciferase reporter, MG132, 8 h; 100% = twice DMSO control signal; activation, % at 9 µM; 1.7% of 300,000 active;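 active = mean replicate activation of at least 50% with a set share of replicates each reaching 50%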;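 also: 0% = median of the neutral control wells and 100% = twice that signal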
NALP1 yeast inh: blocks the NALP1 inflammasome reconstituted in yeast | S. cerevisiae NALP1/ASC/caspase-1 growth, X-gal OD620, 72 h | inhibition, % at 10 µM | 0.61% of 280,000 active; in the data active = inhibition mostly above about 24%, no sharp cut-off; inactive = mostly below about 32%
HSP90 inh confirm: confirmation of HSP90 inhibitors; shares compounds with HSP90 refold inh; 64% of 2,300 active; inhibition, % at 5.9 µM; AID 1846; rabbit reticulocyte lysate, luciferase refolding luminescence, 3 h; in the data active = inhibition above about 18%;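 also: 0% = vehicle wells and 100% = reference inhibitor wells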
FLuc counter: counter-screen for HSP90 inhibitors: inhibitors of firefly luciferase; inhibition, % at 5.9 µM; purified native firefly luciferase, luminescence; 48% of 2,300 active; shares compounds with HSP90 refold inh;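 active = inhibition above the mean inhibition of all tested sample wells plus 3 SD, cut at about 10% in these data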;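 also: 0% = DMSO with luciferase and 100% = wells lacking luciferase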
Target sequence (P08659 whole entry, looked up): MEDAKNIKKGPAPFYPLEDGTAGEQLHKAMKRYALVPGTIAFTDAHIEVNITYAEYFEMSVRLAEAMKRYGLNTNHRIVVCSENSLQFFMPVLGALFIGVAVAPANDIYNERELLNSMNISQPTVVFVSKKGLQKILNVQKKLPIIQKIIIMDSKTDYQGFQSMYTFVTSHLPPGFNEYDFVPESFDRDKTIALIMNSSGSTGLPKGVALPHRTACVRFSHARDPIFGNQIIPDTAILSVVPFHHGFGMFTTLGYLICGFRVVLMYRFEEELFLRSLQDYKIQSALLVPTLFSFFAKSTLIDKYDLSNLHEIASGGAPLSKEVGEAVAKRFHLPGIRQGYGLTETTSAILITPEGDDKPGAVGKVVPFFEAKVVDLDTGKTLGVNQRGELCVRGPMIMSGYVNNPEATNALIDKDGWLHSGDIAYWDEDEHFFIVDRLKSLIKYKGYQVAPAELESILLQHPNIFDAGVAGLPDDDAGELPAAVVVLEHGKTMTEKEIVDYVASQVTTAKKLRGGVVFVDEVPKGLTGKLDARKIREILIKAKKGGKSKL
Starred values were filed as active, the others as inactive; / = not tested or not shown. Most compounds without a hit are left out; they make up all but 3.8% or so of the library.

SMILES	Hsp70 activator	HSP90 refold inh	HSF1 inhib	pCIP destab	HSF-1 act	NALP1 yeast inh	HSP90 inh confirm	FLuc counter
COc1ccc(-c2cc3nc4n(c(=O)c3s2)CCCCC4)cc1	/	-2.9	17.9	-11.9	40.0	2.3	/	/
COc1ccccc1-c1nc(-c2ccccn2)no1	-0.2	46.7*	-9.8	5.1	-7.1	10.5	78.0*	65.1*
OCC1(CC2CCCCO2)CCN(Cc2cccc(O)c2)CC1 (configuration not stated)	-0.1	5.2	0.3	-8.2	-1.4	6.8	/	/
COCCCNC(=O)c1cccn2c(=O)c3cc4ccccc4cc3nc12	-0.1	17.1*	/	-9.7	/	15.1	26.1*	17.7*
N#Cc1cc[n+](CC(=O)c2ccc(NC(=O)c3ccccc3)cc2)cc1	/	21.5*	7.7	-10.2	4.1	-10.3	-1.4	-8.9
CC(C)(C)c1ccc(C(=O)Nc2cccc3c(=O)[nH][nH]c(=O)c23)cc1	-0.5	46.6*	-61.4*	-6.2	-60.9	35.5	62.5*	20.8*
COc1cc(SC)ccc1C(=O)Nc1ccc(Br)cn1	/	33.3*	-43.8	-14.8	-49.8	9.7	87.1*	83.3*
CCOCCCNC(=O)Cn1cc2c(n1)CCCC2	-0.3	-2.0	-5.8	-0.9	-7.3	11.5	/	/
Cc1ccc(C(=O)O/N=C(\N)c2ccccn2)cc1	/	77.7*	-80.6*	-9.7	-83.7	-9.1	85.9*	94.0*
Cn1ccc(C(=O)Nc2sc3c(c2C(N)=O)CCCCC3)n1	/	18.6*	-10.4	-6.9	-7.1	20.4	37.8*	19.0*
C=CCSc1nnc(NC(=O)Cc2ccc(OC)c(OC)c2)s1	-0.3	-2.9	-3.8	-4.1	-4.5	-12.3	/	/
COc1ccc(-c2c(C)nc3c(-c4ccc(F)cc4)cnn3c2N)cc1	/	17.4*	-30.4	-10.5	-32.3	1.7	16.5*	11.3*
Cc1oc(-c2ccc(-c3ccccc3)cc2)nc1CN1CCN(CC(=O)N(C)C)CC1	0.1	67.3*	2.3	-9.9	-17.8	10.1	79.0*	18.2*
CCOC(=O)c1csc(NC(=O)c2ccc(OC)c(OC)c2)n1	0.2	4.6	-10.2	-3.5	-7.8	12.9	/	/
CC1CC(C)CN(C(=O)Nc2ccccc2F)C1 (configuration not stated)	/	-1.8	-5.6	-1.4	-1.1	2.4	/	/
CCCS(=O)(=O)c1nc(S(=O)(=O)c2ccc(C)cc2)c(N2CCN(CCO)CC2)s1	/	3.0	-3.5	-16.3	-6.9	-6.4	/	/
O=[N+]([O-])c1cccc(-c2nc(-c3cccs3)c(-c3cccs3)[nH]2)c1	-0.3	-2.5	-4.7	-18.5	-1.8	2.0	/	/
CN(C)c1ccc(/C=C/c2nc3ccccc3c(=O)[nH]2)cc1	/	58.8*	-23.7	-24.8	-31.6	10.4	75.8*	72.8*
CCOC(=O)c1sc(NC(=O)c2ccc(S(=O)(=O)N(C)C)cc2)nc1C	-0.3	-2.6	-39.3	-14.2	-52.1	6.9	/	/
N#CCc1ccc(NC(=O)/C=C/c2ccc([N+](=O)[O-])o2)cc1	2.4	59.9*	-34.5	-9.7	-43.0	-4.0	9.0	-6.7
Nc1nc(-c2ccco2)c(-c2ccco2)s1	-0.5	20.4*	9.9	-5.8	11.2	-15.3	-0.2	-3.2
Cc1csc(N/N=C/c2ccccn2)n1	-0.1	48.2*	-9.7	-8.1	3.0	2.7	52.6*	38.4*
Cc1ccc(-c2cc(C(=O)N3CCCCCC3)no2)cc1	/	22.9*	0.8	-11.6	2.8	4.0	28.9*	20.1*
CC(=O)N(Cc1ccc(F)cc1)C1=C(NCCc2ccccc2)C(=O)c2ccccc2C1=O	-0.2	47.6*	9.2	-6.3	32.9	4.2	12.0	-4.8
OCC[C@@H]1C[C@@H](O)[C@H](O)[C@@]2(OCCc3ccccc32)O1	/	-3.0	-4.8	-5.1	-19.8	14.3	/	/
SMILES	Hsp70 activator	HSP90 refold inh	HSF1 inhib	pCIP destab	HSF-1 act	NALP1 yeast inh	HSP90 inh confirm	FLuc counter
O=CN(/C=C1\Sc2ccccc2C1=O)Cc1ccccc1	0.1	34.4*	-0.1	-3.7	26.6	13.3	0.3	-11.8
Cc1ccc(C(=O)/C=C/Nc2ccccn2)cc1	-0.7	66.3*	-61.6*	/	-65.9	/	95.7*	91.0*
OC(CN1CCCCC1)Cn1c2ccccc2c2ccccc21 (configuration not stated)	/	-3.5	-2.2	-6.2	12.3	32.2	/	/
COc1ccc(C(=O)Nc2cccc(/C=C/c3nc4ccccc4c(=O)[nH]3)c2)cc1	/	28.3*	-26.9	-1.6	-38.8	/	9.6	-8.6
Cc1ccc(S(=O)(=O)Nc2cccc(Cl)c2)cc1NC(=O)c1cccnc1	0.3	0.4	-5.8	-2.4	8.1	-0.3	/	/
COc1cccc(C(C2C(=O)CC(C)(C)CC2=O)C2C(=O)CC(C)(C)CC2=O)c1	/	0.5	0.6	-1.0	-8.9	19.5	/	/
CN(C)NC(=S)NC1CCS(=O)(=O)C1 (configuration not stated)	/	7.8	-1.9	-14.9	-8.0	23.4	/	/
CCC(=O)N/N=C/c1ccc(OS(=O)(=O)c2ccccc2)cc1	-0.4	21.6*	0.4	-3.4	2.8	9.7	-0.8	-4.4
Cc1ccc(-c2nc(-c3ccncc3)no2)c(Cl)c1	/	27.9*	19.0	4.7	40.2	21.3	48.1*	46.6*
CC(=O)N(C)/C=C1\Sc2ccccc2C1=O	-0.1	35.7*	-5.9	-3.1	-5.1	-4.3	-1.5	-12.8
CC(C)c1nc2sc3c(c2c(=O)[nH]1)CC(C)(C)OC3	/	1.7	-0.8	-11.0	-2.4	15.0	/	/
Cc1ccc(NC(C)C(=O)N/N=C/c2ccc([N+](=O)[O-])s2)cc1 (configuration not stated)	-0.1	34.7*	11.4	-20.3	32.4	8.9	-1.5	-7.1
S=C(N/N=C/c1ccc(Cl)c(Cl)c1)Nc1ccccc1Cl	-0.1	3.8	4.8	-2.0	16.2	10.9	/	/
CCN(CC)c1ccc(/C=N/NC(=O)c2ccoc2C)cc1	/	31.5*	9.1	-1.5	30.4	-2.2	58.9*	54.0*
C=CCn1c(=O)c2ccccc2n2c(SCC(=O)Nc3sc(C(=O)N(CC)CC)c(C)c3C(=O)OCC)nnc12	-0.1	-2.8	5.1	4.2	12.8	23.1	/	/
Cc1ccc(S(=O)(=O)NCCCNS(=O)(=O)c2ccccc2)cc1	/	24.8*	-0.8	-13.7	-13.3	7.6	-7.5	-8.4
CN=CC1=C(O)c2ccccc2C1=O	0.1	0.7	0.3	-1.4	-8.5	6.8	/	/
O=C(Nc1ncc([N+](=O)[O-])s1)c1ccc2c(c1)OCO2	/	76.0*	-31.5	-10.2	-25.8	2.2	87.2*	76.1*

High-throughput results: PubChem BioAssay, several laboratories
